Source: PubChem BioAssay
PriA SSB inh – inhibitors of Klebsiella pneumoniae PriA binding to SSB C-terminal tail, primary screen, biochemical, AlphaScreen | AlphaScreen SSBct-PriA binding, biotinylated peptide | inhibition, % at 33 µM | actives 0.6% (n = 430,000); in the data active = inhibition mostly above about 37%, no sharp cut-off; inactive = mostly below about 20%;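 also: plate controls were negative control peptide for no effect and reference peptide for full effect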
Mtb hypoxia rep – PubChem AID 1159583. actives 0.1% (n = 300,000). M. tuberculosis hypoxia-regulated fluorescent reporter, fluorescence. fluorescence inhibition, % (test concentration not listed); in the data active = fluorescence inhibition mostly above about 23%, no sharp cut-off; inactive = mostly below about 17%
Sa RN4220 lethal – growth inhibition of S. aureus RN4220, primary screen, OD600. 16 h. inhibition, % (test concentration not listed). actives 0.33% (n = 330,000); in the data active = inhibition above about 85%;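 also: plate controls were untreated cells for no effect and reference antibiotic for full effect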
Sa ugtP lethal – growth inhibition of ugtP-null S. aureus, primary screen, RN4220 ugtP deletion, OD600 | 16 h | growth inhibition, % (test concentration not listed) | actives 0.54% (n = 330,000) | AID 1259309, 2017; in the data active = growth inhibition above about 68%;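 also: plate controls were untreated wells for no effect and antibiotic for full effect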
Mtb betalactam – beta-lactam sensitization of Mtb H37Rv, H37Rv | M. tuberculosis H37Rv growth with meropenem, percent inhibition | inhibition, % at 25 µM | actives 0.27% (n = 330,000) | AID 434955, 2010; call rule not given here;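 also: growth measured after seven days incubation then overnight dye step; 0% = bacteria only wells and 100% = bacteria with antibiotic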
The depositor's hits bear a star; nt = no result given; + = active, no number; ! = not active in a repeat. In the library only some 1% were active in any assay of this set; here they are far more common.

SMILES | PriA SSB inh | Mtb hypoxia rep | Sa RN4220 lethal | Sa ugtP lethal | Mtb betalactam
CCOc1cc(CNc2ccc(CNc3ncn[nH]3)cc2)ccc1OCc1ccccc1 | 43* | 10 | 12 | 74 | 0
CCCN(CC(=O)Nc1ccccc1Br)CC(=O)Nc1ccc(F)c(F)c1F | -12 | 6 | 4 | -3 | 4
CC(C)=NNC(=S)NC(C)(C)C | 43* | nt | nt | nt | nt
CCOc1ccc(NC(=O)c2ccc(NC(=O)c3cn4c5c(c(N6CCN(C)CC6)c(F)cc5c3=O)OCC4C)cc2)cc1 (stereo not given) | -3 | nt | 98* | 98* | nt
c1ccc(-c2nc(-c3ccccn3)no2)cc1 | 3 | 5 | 3 | 1 | 2
COc1ccc(/C=C/C(=O)c2c(C)cc(C)cc2C)cc1 | 19 | nt | nt | nt | nt
Cc1ccc(NC(=O)C(C)Oc2cccc(Br)c2)c([N+](=O)[O-])c1 (stereo not given) | 49* | nt | nt | nt | nt
CS(=O)(=O)N1CCN(c2ccc([N+](=O)[O-])c(N3CCOCC3)c2)CC1 | 4 | 9 | -16 | -6 | 0
CCN1CCN(c2cc(SC(C)C)nc(-c3ccc(OC)cc3)n2)CC1 | 13 | 14 | -3 | 93* | nt
COC(=O)c1ccsc1NC(=O)c1ccc(S(=O)(=O)N(C)Cc2ccco2)cc1 | -10 | nt | nt | nt | nt
O=C(NCc1ccc(Cl)cc1)C(=O)NCC1CCN(C2CCCC2)CC1 | -10 | nt | nt | nt | nt
O=C(Cc1csc(SCc2ccc(F)cc2)n1)Nc1ccc(Cl)cc1 | -33 | nt | nt | nt | nt
C=CCc1cc(C)ccc1OCC(O)Cn1nnc2ccccc21 (stereo not given) | 1 | nt | nt | nt | nt
NNc1ncnc2c1cnn2-c1ccc(F)cc1 | 73* | nt | nt | nt | nt
Cc1nc(SCC(=O)Nc2ccc(Cl)cc2[N+](=O)[O-])nc(C)c1C | 39* | 4 | 5 | 0 | -4
Cc1ccc2nc(NN=Cc3ccc([N+](=O)[O-])o3)nc(-c3ccccc3)c2c1 | -8 | nt | 99* | 100* | nt
Cc1ccc(C(=O)Nc2nc(-c3ccccn3)cs2)cc1S(=O)(=O)N1CCCCC1 | 65* | nt | nt | nt | nt
Clc1ccc(COCC2CCN(Cc3cccnc3)CC2)cc1 | -22 | nt | nt | nt | nt
O=C(Nc1nnc(S(=O)(=O)N2CCCCCC2)s1)c1ccccc1 | 101* | 3 | 10 | 11 | 2
CSc1ccccc1C(=O)Nc1nnc(Cc2cccs2)o1 | 45* | nt | nt | nt | nt
CC(C)(C)C1CCc2c(sc(NC(=O)CSc3ncn[nH]3)c2C#N)C1 (stereo not given) | -4 | -9 | -13 | 88* | -9
COC(=O)c1ccc(NC(=O)CSC2=NS(=O)(=O)c3cc(Cl)ccc3N2)cc1 | 10 | nt | nt | nt | nt
COc1ccc(S(=O)(=O)N2CCN(C(=O)C3CC(=O)N(c4ccccc4F)C3)CC2)cc1OC (stereo not given) | 1 | 31* | 3 | 2 | nt
CC(C)(C)c1csc(N/N=C/c2cccnc2)n1 | nt | nt | nt | nt | 73
O=C(NCC(=O)N1CCC[C@H](Cc2nc(-c3ccsc3)no2)C1)OCc1ccccc1 | 0 | nt | nt | nt | nt
SMILES | PriA SSB inh | Mtb hypoxia rep | Sa RN4220 lethal | Sa ugtP lethal | Mtb betalactam
O=C(c1ccc2c(=O)n(-c3ccc(F)cc3)c(SCc3cccc(F)c3)nc2c1)N1CCOCC1 | 3 | nt | nt | nt | nt
Cc1ccc(NC(=O)CS(=O)(=O)c2cn(C)c3ccccc23)c(C)c1 | 104* | 9 | 1 | 7 | -4
Cc1ccnc(NS(=O)(=O)c2ccc(NC(=O)C3CCCCC3)cc2)n1 | -9 | 9 | 5 | 3 | 3
O=C(NCc1ccncc1)c1ccc(=O)n(Cc2cccc(F)c2)n1 | -7 | nt | nt | nt | nt
O=C(Nc1nc(-c2ccc(Br)s2)cs1)c1ccc(Cl)s1 | -7 | nt | nt | nt | nt
O=C1NC(=S)SC1=Cc1ccccc1Br | -4 | 21 | 100* | 100* | nt
COc1cccc(-c2nc(COC(=O)c3nnn(-c4ccc(C)c(F)c4)c3C)c(C)o2)c1OC | -3 | nt | nt | nt | nt
CCOc1ccc(NC(=O)CC2SC(=N)NC2=O)c([N+](=O)[O-])c1 (stereo not given) | 6 | nt | nt | nt | nt
Cc1oc(-c2ccccc2)nc1CSc1nc2c(c(=O)[nH]1)CCC2 | -1 | 0 | 7 | 0 | -10
NC(=O)c1c(NC(=O)CCCC(=O)O)sc2c1CCCCCC2 | -4 | -17 | -2 | 1 | 2
Cc1cccc2sc(N(CCCN(C)C)C(=O)c3sc4ccccc4c3Cl)nc12 | 40*! | 8 | 7 | -25 | -10
O=[N+]([O-])c1c(Nc2ccc(O)cc2)cc(Cl)c2nonc12 | -1 | nt | 100* | 99* | 101
COc1ccc(CNc2nc3nc(C)c(Cl)c(=O)n3[nH]2)cc1 | -8 | 23* | 3 | 10 | 99
Oc1ccccc1C1SC(c2ccccc2O)SC(c2ccccc2O)S1 (stereo not given) | -3 | 17 | 100* | 100* | nt
O=C(NCC1CCN(Cc2ccsc2)CC1)Nc1cccc(C(F)(F)F)c1 | -8 | nt | nt | nt | nt
CCOc1cc2[nH]c(=O)n(Cc3ccc(C(=O)NCCOC)cc3)c(=O)c2cc1OCC | 104* | 0 | 6 | -3 | -5
COCCN(C(=O)COC(=O)c1nc(Cl)ccc1Cl)c1c(N)n(Cc2ccccc2)c(=O)[nH]c1=O | -6 | -4 | -2 | -3 | -4
Cc1cc2ccccn2c1C(=O)c1ccc(NN)c([N+](=O)[O-])c1 | 47* | 4 | 3 | -3 | 18
COc1ccc(CCC(=O)Nc2ccccc2Cc2nc(C)no2)cc1 | -15 | nt | nt | nt | nt
Nc1nccc(-c2ccccn2)n1 | 47 | nt | nt | nt | nt
N#Cc1ccc(COc2cccnc2[N+](=O)[O-])cc1 | -11 | 3 | 1 | 10 | -3
O=C(c1cc2nc(-c3ccc(F)cc3)cc(C(F)(F)F)n2n1)N1CCCCC1c1cccnc1 (stereo not given) | -2 | -8 | 86 | + | 99
CCOc1ccc(NC(=O)c2csc3c2CCCC3)cc1 | 115* | nt | nt | nt | -7
N#Cc1ccccc1NC(=O)CSc1nccn1-c1ccc(C(=O)NCc2ccccc2F)cc1 | 35* | nt | nt | nt | nt
Cc1ccc(O)c(C(=O)CC(=O)c2ccc(C(C)(C)C)cc2)c1 | 10 | -2 | 99* | 100* | 100
SMILES | PriA SSB inh | Mtb hypoxia rep | Sa RN4220 lethal | Sa ugtP lethal | Mtb betalactam
O=c1oc2ccccc2nc1/C=C(\O)c1ccccc1 | -7 | 46* | 5 | -3 | 98
Cc1cc(NC(=O)Cn2cccc(-c3nc(C4CC4)no3)c2=O)no1 | 26* | nt | nt | nt | nt
Nc1nc(-c2csc(N)n2)cs1 | 46* | nt | nt | nt | nt
CC(C)(C)NC(=O)C(=O)NCCCN1CCN(c2ccccc2)CC1 | -18 | nt | nt | nt | nt
O=C(CSCc1ccccc1)Nc1ccccc1-c1ccc(=O)[nH]n1 | -14 | nt | nt | nt | nt
CC(NCc1ccc(Cl)cc1Cl)C(O)c1ccccc1 (stereo not given) | -18 | -1 | 3 | -7 | 0
O=C(CSc1ccc2nnc(-c3ccccc3)n2n1)NCc1ccco1 | 2 | -3 | 6 | 12 | -7
Cc1onc(-c2ccccc2Cl)c1C(=O)N1CCC(Cn2ccnc2C)CC1 | 6 | nt | nt | nt | nt
O=C(N/C(=C/C=C/c1ccccc1)C(=O)N1CCCCC1)c1ccc([N+](=O)[O-])cc1 | 39* | -3 | 7 | -6 | 90
CCCc1ccc(-c2cc(C(=O)NN=Cc3ccc([N+](=O)[O-])o3)c3ccccc3n2)cc1 | 10 | nt | 108* | 99* | nt
CCOC(=O)c1cc(NC(=O)CSc2nnnn2-c2ccccc2)cc(C(=O)OCC)c1 | -13 | nt | nt | nt | nt
C=CC1=C(C(=O)O)N2C(=O)C(NC(=O)Cc3ccccc3)C2SC1 (stereo not given) | -8 | nt | 101* | 101* | -5
